According to PubChem BioAssay AID1903 (Southern Research Specialized Biocontainment Screening …, 2009):
In all, about 310,000 compounds went through this assay and about 1,200 (0.39%) were called active. No rule for the calls is given here. The list is a sample of the results. Potency and affinity values are given separately.

Target: Large T antigen (Simian virus 40) (UniProt P03070)
Assay: TAg ATPase/helicase activity blockers – biochemical (AID 1903)
Details: SV40 large T antigen ATPase/helicase inhibition assay; at 20 µM; active compounds read high

Sequence of Large T antigen (Simian virus 40) (P03070 whole entry, looked up): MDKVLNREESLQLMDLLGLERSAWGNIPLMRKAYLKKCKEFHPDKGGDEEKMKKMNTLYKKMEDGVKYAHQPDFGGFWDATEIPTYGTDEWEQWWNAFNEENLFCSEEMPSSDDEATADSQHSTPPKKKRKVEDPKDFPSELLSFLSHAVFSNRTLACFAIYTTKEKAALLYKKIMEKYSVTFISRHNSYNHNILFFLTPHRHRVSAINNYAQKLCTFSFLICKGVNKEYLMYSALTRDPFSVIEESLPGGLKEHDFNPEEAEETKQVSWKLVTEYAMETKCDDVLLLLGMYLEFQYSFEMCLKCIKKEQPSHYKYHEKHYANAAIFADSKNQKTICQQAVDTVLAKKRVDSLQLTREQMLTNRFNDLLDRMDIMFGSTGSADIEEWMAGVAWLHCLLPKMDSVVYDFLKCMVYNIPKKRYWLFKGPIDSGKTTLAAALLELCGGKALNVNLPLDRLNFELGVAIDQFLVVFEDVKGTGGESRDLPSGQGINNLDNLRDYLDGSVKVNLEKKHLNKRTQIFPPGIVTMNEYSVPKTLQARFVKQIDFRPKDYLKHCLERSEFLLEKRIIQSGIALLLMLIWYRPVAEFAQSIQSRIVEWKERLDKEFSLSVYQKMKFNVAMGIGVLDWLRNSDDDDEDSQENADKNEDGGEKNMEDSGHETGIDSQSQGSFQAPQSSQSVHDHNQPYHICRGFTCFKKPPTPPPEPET

inhibition, inactive:
O=C(CSc1nnc(Cn2c(=O)sc3ccccc32)n1-c1ccccc1)N1CCCCCC1 2.86%
COCCCNCCOCCOc1ccc(C)cc1[N+](=O)[O-] 0.35%
Cc1cccc(NC(=S)NNc2cccc(Cl)c2)c1 23.5%
CCOc1ccc(C(=O)c2ccc(OCC)c(N)c2)cc1N 3.54%
CCOc1ccc(S(=O)(=O)N(CC)CC)cc1N -1.97%
CC(=O)c1ccc(NC(=O)CN2CCC(C(=O)c3ccc(F)cc3)CC2)cc1 25.6%
O=C(CN1CCN(C2CCCCC2)CC1)Nc1ccc(Br)cc1 3.84%
CN(C)c1ccc(NC(=O)CN2CCC(NC(=O)C3CCCCC3)CC2)cc1 28.2%
Cc1ccc(NC(=O)CN2CCC(C(=O)c3ccc(F)cc3)CC2)cc1 11.8%
O=C(CN1CCC(C(=O)c2ccc(F)cc2)CC1)Nc1ccc(F)cc1 3.44%
COc1ccc(C(=O)C2CCN(CC(=O)Nc3ccc(C)cc3)CC2)cc1 -0.7%
COc1cccc(-c2ccc(NC(=O)C3CCCN(Cc4cnc(C)n4C)C3)cc2)c1 (stereo not drawn) 12.9%
Nc1nc(-c2ccccc2)c(-c2ccccc2)s1 22%
Nc1nc(-c2ccccc2)c(-c2ccc([N+](=O)[O-])cc2)s1 2.8%
O=C(Nc1cccc(S(=O)(=O)N2CCCC2)c1)c1cccnc1 8.88%
CCn1c(C)nc2cc(C(=O)NNC(=S)NC(=O)c3ccccc3)ccc21 22.4%
COc1ccc(C(=O)Nc2ccc(NC(=O)C3CC3)cn2)cc1 10.7%
C=CCN1C(=O)S/C(=C/c2ccc(Sc3nc4ccccc4[nH]3)o2)C1=O 6.66%
CC(C)N1C(=O)S/C(=C/c2ccc(Sc3nc4ccccc4[nH]3)o2)C1=O 7.29%
N#C/C(=C/c1ccc(Sc2nc3ccccc3[nH]2)o1)c1cccc(F)c1 0.21%
N#C/C(=C/c1ccc(Sc2nc3ccccc3[nH]2)o1)c1cccc(Br)c1 -8.47%
CCN1C(=O)S/C(=C/c2ccc(Sc3nc4ccccc4[nH]3)o2)C1=O 10.6%
N#C/C(=C\c1ccc(Sc2nc3ccccc3[nH]2)o1)c1ccccc1 13%
O=C(NCc1ccco1)/C(=C/c1ccc(F)cc1)NC(=O)c1ccccc1 5.2%
O=C(O)CC1(CC(=O)Nc2ccc3ccccc3n2)CCCCC1 10.8%
Cc1cccc(N=C2N=C(N)c3ccccc32)c1 0.797%
COc1ccc(-c2nc3ccccn3c2NC2CCCCC2)cc1SC1CCCCC1 9.08%
COc1ccc(-c2cn(Cc3ccc(C)cc3)nn2)cc1 5.41%
COCCOC(=O)C1=C(C)NC(=O)NC1c1cn(-c2ccccc2)nc1-c1cccs1 (stereo not drawn) 8.59%
Cc1cccc(Oc2ccccc2N)c1 -2.44%
CC(=O)Nc1ccc(NC(=O)Oc2ccccc2)cc1 16.2%
O=C(Nc1ccc(N2CCN(c3ccc(O)cc3)CC2)cc1)Oc1ccccc1 16.3%
O=C(CC1C(=O)NCCN1CC(c1ccccc1)c1ccccc1)NC1CC1 (stereo not drawn) 3.88%
OCC1(CCCc2ccccc2)CCN(C2CCC2)CC1 4.13%
O=C(COC(=O)C1=COCCO1)NCc1ccc(F)cc1 17.7%
Cc1ccccc1OCCC(=O)Nc1ccc(F)c(Cl)c1 7.2%
Cc1cc(=O)[nH]c2cc(O)ccc12 12.9%
CCCCCCCCC1=NCCc2c1[nH]c1ccccc21 7.25%
COc1cccc(C=Nc2ccccc2C(=O)Nc2ccccc2)c1O 1.08%
Nc1cc(-c2ccc(Cl)cc2)nn1S(=O)(=O)c1ccccc1 0.87%
CCc1ccc(NC(=O)/C(C#N)=C\c2ccc(OC)c(C(=O)O)c2)cc1 1.43%
COc1ccc(/C=C(/C#N)C(=O)Nc2ccccc2C)cc1C(=O)O 9.24%
COc1ccc(/C=C(\C#N)C(=O)NCc2ccccc2)cc1O 8.17%
N#C/C(=C/c1ccc(N2CCCCC2)o1)C(=O)Nc1ccc(Cl)cc1 22.3%
N#C/C(=C/c1ccc(N2CCOCC2)o1)C(=O)Nc1ccccc1 8.94%
COc1cc(/C=C(\C#N)C(=O)Nc2cccc3ncccc23)ccc1O 3.35%
COc1ccc(/C=C(\C#N)C(=O)Nc2cccc3ncccc23)cc1OC 6.66%
N#C/C(=C\c1ccc(O)c(Br)c1)C(=O)NCc1ccccc1 12.1%
CCOP(=O)(O)c1ccccc1OCCOCCOc1ccccc1P(=O)(O)OCC -4.92%
COc1ccc(Cl)cc1Nc1nc(-c2sc(NC(=O)c3ccccc3)nc2C)cs1 2.67%
CCOC(=O)Cn1c(=NC(=O)C(C)C)sc2c(C)cc(C)cc21 14%
CCCc1nnc(NC(=O)CCC(=O)N2CCCCC2CC)s1 (stereo not drawn) 6.09%
N#C/C(=C\c1ccc(O)c(O)c1)C(=O)NCCCc1ccccc1 37.7%
CC(NC(=O)/C(C#N)=C/c1ccc(C(=O)O)cc1)c1ccccc1 (stereo not drawn) 2.43%
COc1cc(/C=C(\C#N)C(=O)NCCc2ccccc2)cc(OC)c1O 23.4%
O=C(C(=O)N1CCCc2ccccc21)N1CCCc2ccccc21 -4.81%
COc1cc(/C=C(\C#N)C(=O)N2CCc3ccccc32)ccc1O 57%
COc1ccc(/C=C(\C#N)C(=O)NC(C)c2ccccc2)cc1O (stereo not drawn) 4.31%
O=C1NC(=S)N/C1=C\c1ccccc1OCc1ccc(C(=O)O)cc1 11.5%
CN1C(=O)S/C(=C\c2ccccc2OCc2ccc(C(=O)O)cc2)C1=O 10.5%
Cc1nnc(NC(=O)CSc2n[nH]c(-c3ccccc3)n2)s1 -0.77%
O=C(CC(C(=O)N1CCc2ccccc21)n1ccnc1)NCC1CCCO1 (stereo not drawn) 2.93%
COc1ccccc1N(C)S(=O)(=O)c1ccc(C(=O)OCC(=O)NCC(F)(F)F)cc1 21.8%
COc1ccc(OCCCC(=O)OCC(=O)NNC(=O)c2ccc([N+](=O)[O-])cc2)cc1 11.8%
COc1ccc2c(=O)c(N3C(=O)c4ccccc4C3=O)c(C)oc2c1 0.21%
COc1ccc(C)cc1NC(=O)Nc1ccc2c(c1)CCC2 -11.4%
COc1cc(/C=C(/C#N)C(=O)Nc2ccccc2)c(Br)cc1OCc1ccc(C(=O)O)cc1 12.2%
N#C/C(=C/c1ccc(C(=O)O)cc1)C(=O)Nc1ccccc1 2.52%
N#C/C(=C/c1ccc(O)c([N+](=O)[O-])c1)C(=O)Nc1ccccc1 6.93%
COC(=O)c1ccc(COc2ccccc2/C=C(\C#N)C(=O)Nc2ccc(C)cc2)cc1 3.16%
CCOC(=O)Cc1csc(NC(=O)CCCN2C(=O)c3ccccc3C2=O)n1 1.05%
Cc1[nH]c2ccccc2c1C(Nc1nccs1)c1ccncc1 (stereo not drawn) 0.2%
CCOc1ccc(NC(=O)CCn2c(=O)[nH]c3ccsc3c2=O)cc1 9.67%
Cc1ccc(S(=O)(=O)N(C)C)cc1NC(=O)CSc1nc2ccccc2c(=O)n1CC1CCCO1 (stereo not drawn) 23.7%
O=C(Nc1ncccn1)C1=C(O)c2ccccc2S(=O)(=O)N1Cc1ccccc1 2.54%
Cc1cc(Cl)c(S(=O)(=O)NC2CCCCC2)cc1OCC(=O)Nc1nncs1 1.03%
Cc1ccccc1NC(=O)CCNS(=O)(=O)c1ccc2c(c1)CCC(=O)N2 5.35%
Cc1ccc(NC(=O)CCNS(=O)(=O)c2ccc3c(c2)CCC(=O)N3)c(Br)c1 3.77%
CC(C)(C)n1nc2c(c1NC(=O)Cc1cccc3ccccc13)CS(=O)(=O)C2 2.22%
Brc1cccc(Cn2c(-c3cncs3)nc3ccccc32)c1 12%
CC(=O)c1cccc(NC(=O)COC(=O)COc2ccccc2C)c1 2.51%
COc1cc2ccc(=O)oc2cc1O 2.12%
CC(C)c1cc2cc3ccc(=O)oc3cc2o1 4.47%
O=C1CCCc2[nH]nc(-c3cccnc3)c21 12%
Cc1c(Br)c(=O)oc2c(Br)c(O)ccc12 23.7%
Cc1c(C)c2cc(Cl)c(O)c(CN(C)C)c2oc1=O 6.8%
C/C(=N\N=C\c1ccccc1F)c1nnn(-c2nonc2N)c1C -1.72%
O=C(NCc1ccc(Cl)cc1)c1cnn2ccccc12 3.57%
O=C(Nc1ccccc1)N1CCOCC1 12.8%
CCC(=O)Nc1ccc(Nc2ccccc2)cc1 33.2%
O=C(Nc1ccc(F)cc1)N1CCOCC1 0.68%
O=C(O)C1CCCCC1C(=O)Nc1ccccc1Nc1ccccc1 (stereo not drawn) 20.9%
O=C(Nc1ccc(Nc2ccccc2)cc1)c1ccccc1 16.9%
CC(=O)Nc1ccc(Nc2ccccc2)cc1 23.7%
O=C(Nc1ccccc1)Nc1ccc(Nc2ccccc2)cc1 25.8%
O=C(O)C1CCCCC1C(=O)Nc1ccc(-c2ccccc2)cc1 (stereo not drawn) -3.79%
CC(=O)COc1ccc2c(c1C)O/C(=C\c1ccco1)C2=O 35.5%
CCN1C(=O)CC(c2ccc(OC(C)C)cc2)C1=O (stereo not drawn) -0.45%
